Measurements taken from PubChem BioAssay (EPA / NIEHS).
Results filed as inconclusive are left out. Calls of active or inactive are those of the source. The calls were made as follows, unless noted: active = hit-call score of the fitted dose curve at least 0.9, where 1 is the maximum; inactive = score below 0.9.

Tests used:
[1] = APR_HepG2_CellCycleArrest_1hr: Apredica 1-hour HepG2 Assay for Cell Cycle Arrest (AID 2282666); details: high-content imaging, actives raise or lower the signal
Outline: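 HepG2 cells exposed for 1 h to 0.39–200 uM compound (0.5% DMSO). Fixed, Hoechst-stained nuclei imaged by ArrayScan; DNA content quantified by Cell Cycle analysis; bidirectional fit against DMSO.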

[2] = ACEA_ER_80hr: ACEA Biosciences xCELLigence Real-Time Cell Analysis on Estrogen Receptor Agonism for Proliferation (AID 2282667; active = hit-call score of the fitted dose curve at least 0.9, where 1 is the maximum); details: T47D proliferation, impedance (xCELLigence), 80 h
Outline: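 Impedance readout (RT-CES) of T47D proliferation at 80 h post-dose; gain of signal vs DMSO baseline. Compounds: 8 conc, 1:4 serial, top 100 uM final, ≤0.5% DMSO; biological duplicate.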

[3] = APR_HepG2_CellLoss_1hr: Apredica 1-hour HepG2 Assay for Cell Loss (AID 2282668); details: high-content imaging;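 also: curves fitted both ways against DMSO so gain or loss of cells counts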
Outline: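 HepG2 cells were treated for 1 h with compound at 0.39–200 uM, in duplicate, in 0.5% DMSO. After formaldehyde fixation, Hoechst 33342-stained nuclei were imaged on an ArrayScan to count cells. Data were fitted bidirectionally versus DMSO.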

[4] = APR_HepG2_NuclearSize_1hr: Apredica 1-hour HepG2 Assay for Nuclear Size (AID 2282670); details: high-content imaging, actives raise or lower the signal
Outline: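 HepG2 cells dosed 1 hr with 0.39–200 uM compound (0.5% DMSO), formaldehyde-fixed, Hoechst 33342-stained and imaged at 20x; nuclear diameter from nuclear stain, fitted bidirectionally against DMSO.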

[5] = APR_HepG2_p53Act_1hr: Apredica 1-hour HepG2 Assay for p53 Activation (AID 2282671); details: high-content imaging, actives raise or lower the signal
Outline: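 HepG2 cells treated 1 h with compound at 0.39–200 uM (10 concentrations, duplicate) in 0.5% DMSO. Formaldehyde-fixed, permeabilised cells immunostained for p53 with Hoechst 33342; high-content imaging, bidirectional fit versus DMSO.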

[6] = APR_HepG2_P-H2AX_1hr: Apredica 1-hour HepG2 Assay for H2AX Phosphorylation (AID 2282673); details: high-content imaging, actives raise or lower the signal
Outline: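 HepG2 dosed 1 hr at 0.39-200 uM (0.5% DMSO final), duplicate. Fixed in 3.7% formaldehyde, Triton permeabilized, immunostained for phospho-histone H2A.x (1:200) with Hoechst 33342; ArrayScan 20x imaging, bidirectional fit vs DMSO.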

[7] = APR_HepG2_MitoMembPot_1hr: Apredica 1-hour HepG2 Assay for Mitochondrial Membrane Potential (AID 2282675); details: imaging, actives raise or lower the signal
Outline: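 HepG2 cells dosed 1 hour with 0.39–200 uM compound in duplicate, 0.5% DMSO final. MitoTracker Red CMXRos (250 nM, 30 min) loaded before formaldehyde fixation; fluorescence quantified by high-content imaging, bidirectional fitting versus DMSO.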

[8] = APR_HepG2_CellCycleArrest_24hr: Apredica 24-hour HepG2 Assay for Cell Cycle Arrest (AID 2282905); details: imaging, actives raise or lower the signal;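 also: cell cycle arrest scored as ratio of 2N to 4N nuclear DNA content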
Outline: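 Cell cycle arrest is scored from nuclear DNA content measured by high-content imaging of Hoechst 33342-stained HepG2 cells following 24-hour treatment at ten concentrations up to 200 uM, with DMSO as baseline.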

[9] = APR_HepG2_StressKinase_1hr: Apredica 1-hour HepG2 Assay for Stress Kinase (AID 2282906); details: HepG2 stress kinase (phospho-c-Jun) imaging, actives raise or lower the signal
Outline: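 HepG2 cells dosed 0.39-200 uM (0.5% DMSO) for 1 h, then formaldehyde-fixed. Stress kinase read by phospho-c-Jun immunofluorescence using high-content imaging; bidirectional fit vs DMSO.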

[10] = APR_HepG2_NuclearSize_24hr: Apredica 24-hour HepG2 Assay for Nuclear Size (AID 2282907); details: high-content imaging, actives raise or lower the signal
Outline: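 Compounds in DMSO (final 0.5%) were added to human HepG2 hepatoma cells at ten concentrations up to 200 uM for 24 hr. Fixed nuclei were stained with Hoechst 33342, and nuclear diameter was quantified from automated images.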

[11] = APR_HepG2_CellLoss_24hr: Apredica 24-hour HepG2 Assay for Cell Loss (AID 2282908); details: high-content imaging;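 as to AC50: fit in both directions so a hit may be cell loss or gain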
Outline: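 Cell number is quantified by fluorescence imaging of Hoechst 33342-stained nuclei following dosing at 0.39–200 uM in 0.5% DMSO. Curves are fitted in both directions from the DMSO baseline.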

[12] = APR_HepG2_MicrotubuleCSK_24hr: Apredica 24-hour HepG2 Assay for Microtubule CSK Stabilty (AID 2282909); details: HepG2 microtubule cytoskeleton imaging, actives raise or lower the signal
Outline: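 Steps: dose HepG2 for 24 h (0.39–200 uM, 0.5% DMSO); fix 30 min in 3.7% formaldehyde at room temperature; permeabilize; stain alpha-tubulin 60 min; image microtubule cytoskeleton at 20x. Signal change fitted in both directions relative to DMSO.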

[13] = APR_HepG2_MitoticArrest_24hr: Apredica 24-hour HepG2 Assay for Mitotic Arrest (AID 2282910); details: high-content imaging, actives raise or lower the signal
Outline: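 HepG2 cells, 24 h exposure at 0.39-200 uM (10 concentrations, duplicate, 0.5% DMSO). Fixed, stained for phospho-histone H3 with Hoechst; imaged by high-content microscopy, bidirectional fit versus DMSO.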

[14] = APR_HepG2_MitoMembPot_24hr: Apredica 24-hour HepG2 Assay for Mitochondrial Membrane Potential (AID 2282911); details: imaging, actives raise or lower the signal
Outline: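 HepG2, 24 hr dosing, 10 concentrations 0.39–200 uM, 0.5% DMSO final. Live-cell MitoTracker Red CMXRos 250 nM 30 min, then 3.7% formaldehyde fix. HCS fluorescence imaging, 20x; bidirectional fit vs DMSO baseline.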

[15] = APR_HepG2_MitoMass_24hr: Apredica 24-hour HepG2 Assay for Mitochondrial Mass (AID 2282912); details: high-content imaging, actives raise or lower the signal
Outline: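 The liver line HepG2 was dosed in duplicate across a 0.39–200 uM series, with final DMSO held at 0.5% v/v, and harvested at 24 hr. High-content imaging measured mitochondrial dye staining.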

[16] = APR_HepG2_p53Act_24hr: Apredica 24-hour HepG2 Assay for p53 Activation (AID 2282913); details: high-content imaging, actives raise or lower the signal;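 also: p53 protein immunofluorescence averaged per cell in HepG2 with Hoechst nuclei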
Outline: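 Read-out: Cy5 immunofluorescence for p53 in fixed, permeabilized HepG2, imaged by HCS with Hoechst-defined nuclei. Dosing was 24 hr at 0.39–200 uM in 0.5% DMSO. Curves were fitted bidirectionally relative to DMSO.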

[17] = APR_HepG2_CellCycleArrest_72hr: Apredica 72-hour HepG2 Assay for Cell Cycle Arrest (AID 2282914); details: high-content imaging, actives raise or lower the signal
Outline: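 HepG2, 72 hr exposure, 10-point 0.39–200 uM, duplicate, 0.5% DMSO final. Fix 3.7% formaldehyde 30 min RT, Triton X-100 0.5%, Hoechst 33342 2 ug/mL. ArrayScan 20x, six fields/well; DNA content per nucleus; bidirectional fit vs DMSO.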

[18] = APR_HepG2_MicrotubuleCSK_1hr: Apredica 1-hour HepG2 Assay for Microtubule CSK Stabilty (AID 2282669); details: HepG2 microtubule cytoskeleton imaging, actives raise or lower the signal
Outline: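 HepG2 cells exposed 1 h to 0.39–200 uM compound (0.5% DMSO, duplicates), then formaldehyde-fixed, permeabilized and immunostained for alpha-tubulin with Hoechst nuclei. Imaged by ArrayScan high-content analysis; bidirectional fit versus DMSO.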

[19] = APR_HepG2_MitoticArrest_1hr: Apredica 1-hour HepG2 Assay for Mitotic Arrest (AID 2282672); details: high-content imaging, actives raise or lower the signal
Outline: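 HepG2 cells exposed 1 hr to compounds at 0.39–200 uM (0.5% v/v DMSO final), then fixed in 3.7% formaldehyde and immunostained for phospho-histone H3 with Hoechst 33342. Mitotic arrest scored by automated fluorescence imaging, fitted bidirectionally versus DMSO.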

[20] = APR_HepG2_MitoMass_1hr: Apredica 1-hour HepG2 Assay for Mitochondrial Mass (AID 2282674); details: high-content imaging, actives raise or lower the signal
Outline: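 HepG2 cells dosed 1 hr with 0.39-200 uM compound (0.5% DMSO), duplicate wells. Mitochondria stained with 250 nM MitoTracker Red CMXRos for 30 min before formaldehyde fixation, imaged at 20x by ArrayScan; bidirectional fit versus DMSO.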

Measured: AC50

COc1cnc(OC)n2nc(NS(=O)(=O)c3c(OCC(F)F)cccc3C(F)(F)F)nc12
inactive: [1] | [2] | [3] | [4] | [5] | [6] | [7] | [8] | [9] | [10] | [11] | [12] | [13] | [14] | [15] | [16] | [17]

COP(=S)(OC)Oc1nc(Cl)c(Cl)cc1Cl
inactive: [1] | [2] | [3] | [4] | [5] | [7] | [8] | [9] | [10] | [11] | [12] | [13] | [15] | [16] | [17]

O=C(Nc1ccccc1)Nc1ccnc(Cl)c1
active: [7] 99.5 µM | [8] 69.9 µM | [11] 84.3 µM | [12] 84.5 µM | [15] 108 µM | [17] 37.2 µM
inactive: [1] | [2] | [18] | [4] | [5] | [19] | [9] | [10] | [13] | [16]

COC(=O)c1ccccc1C(=O)OC
inactive: [1] | [2] | [18] | [4] | [5] | [19] | [7] | [8] | [9] | [10] | [11] | [12] | [13] | [14] | [15] | [16] | [17]

O=C(O)COc1nc(Cl)c(Cl)cc1Cl
inactive: [1] | [2] | [3] | [4] | [5] | [20] | [7] | [8] | [9] | [10] | [11] | [12] | [13] | [15] | [16] | [17]

COP(N)(=O)SC (centres undefined)
inactive: [1] | [2] | [4] | [5] | [19] | [6] | [20] | [7] | [8] | [9] | [10] | [11] | [12] | [13] | [15] | [16] | [17]

Cc1ccc(-c2c(Cl)nc(C#N)n2S(=O)(=O)N(C)C)cc1
inactive: [1] | [3] | [4] | [5] | [8] | [9] | [10] | [11] | [12] | [13] | [15] | [16] | [17]
active: [2] 10.5 µM | [7] 100 µM | [14] 78.1 µM
